According to PubChem BioAssay (NCATS):
Where “and” joins values, the source holds several entries; their conditions need not be identical. Equal entries are not always repeated. Inconclusive results are not listed. A number with no mark means an inactive call. Calls of active or inactive are those of the source. Calls come from the whole dose curve; as a rule, active = well fitted curve in either direction with a large enough effect (not every such curve was filed as active); inconclusive = small, poorly fitted or top-dose-only effect, or another doubt; inactive = flat fitted curve, though single readings scatter.

Experiment: Stat Signaling Pathway (AID 446);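 note: ME-180 cervical cancer cells given 40 pM IL-6 alongside compound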
Details: ME-180 SIE beta-lactamase reporter, IL-6 stimulated, 5 h; at 7.69 µM (top of the series) unless noted
Protocol: NCGC Assay Overview: The IL-6/STAT signaling pathway was assayed in ME-180 cervical carcinoma cells by a beta-lactamase reporter gene controlled by a STAT Inducible Element (SIE). This reporter is induced by IL-6 at 40 pM AC50 and inhibited by the pan JAK inhibitor, 2-(1,1-Dimethylethyl)-9-fluoro-3,6-dihydro-7H-benz[h]-imidaz[4,5-f]isoquinolin-7-one, at approximately 10 nM AC50. Plated cells were incubated overnight and on the following day, stimulated with 40 pM IL-6 for 5 hrs. The assay was screened at the AC50 of IL-6 activation to identify both inhibitors and activators of IL-6/STAT signaling.
NCGC Assay Protocol Summary: Cells were trypsinized, washed in assay medium (AM, OPTI MEM with 0.5% fetal bovine serum, 0.1 mM nonessential amino acids, 1 mM sodium pyruvate, 10mM HEPES pH 7.3, 100U/ml penicillin, and 100 ug/ml streptomycin) and suspended at 6 x 10e5/ml in AM. Approximately […] cells in 5 uL/well was dispensed into 1536 well plates and the cells were incubated overnight at 37 C. 23 nL of compound were delivered by a pin tool and 1 uL of IL-6 (40 pM final concentration in AM) was added. After centrifugation at 1000 rpm for less than a minute, plates were incubated at 37C for 5 hrs. One uL of detector mix (LiveBLAzerTM, Invitrogen) was added, the plates incubated at room temperature for 2.5 hrs, and fluorescence intensity at 460 and 530 nm emission was measured at 405 nm excitation by an Envision (Perkin Elmer) or Safire II (Tecan). Data were normalized by GeneData to the controls for AC90 stimulation (300 pM IL-6) and to AC90 inhibition (125 nM Jak inhibitor, 40 pM IL-6 in AM).
% is set by controls: 0 for no effect and ±100 for the full control effect.

SMILES | activity, negative = inhibition
O=C(Oc1ccccc1)N1CCC2(CCCN(c3ccc(-c4ccccc4)cc3)C2)CC1 | 6.94%
Cc1ccccc1-c1cncnc1NCCN1CCOCC1 | 7.48%
COC(=O)C1=CO[C@@H](C)[C@H]2CN3CCc4c([nH]c5ccccc45)[C@@H]3C[C@H]12 | 8.22% [at 17.2 µM] and -4.95% [at 17.2 µM]
CN(C)c1ncc2nc(-c3cccs3)c(=O)n(C)c2n1 | 23.5%
O=C(c1csnn1)N1CCC2(CCCN(c3ccccn3)C2)CC1 | 9.35%
O=c1c(-c2cc(F)cc(F)c2)nc2cnc(Oc3ccccc3)nc2n1C1CC1 | -0.523%
CC(C)(O/N=C(\C(=O)N[C@@H]1C(=O)N2C(C(=O)[O-])=C(C[n+]3ccccc3)CS[C@@H]12)c1csc(N)n1)C(=O)O | 7.45% [at 17.2 µM]
Cc1c(CC(C)(C)C(=O)O)n(Cc2ccc(Cl)cc2)c2ccc(F)cc12 | -0.406% [at 38 µM]
CC(=O)N1CCC2(CC1)CCN(C(c1ccccc1)c1ccccc1)CC2 | -5.71%
N#Cc1ccc(CN2CCCC3(CCN(C(=O)c4csnn4)CC3)C2)cc1 | 1.34%
COc1ccc(C(=O)N2CCC3(CCN(Cc4ccccc4OC)CC3)CC2)cc1 | -4.81%
FC(F)(F)c1ccccc1-c1cncnc1NCCc1cnc[nH]1 | -1.23%
N#Cc1ccc(CN2CC[C@@]3(CCCN(C(=O)c4cnccn4)C3)C2)cc1 | 4.34%
COc1ccc2[nH]cc(CCNc3nc(-c4ccccc4CN(C)C)nc4ccccc34)c2c1 | 4.15%
O=C(c1cccc(F)c1)N1CCC2(CC1)CCN(C(c1ccccc1)c1ccccc1)CC2 | -6.67%
COc1ncc2nc(-c3cn(C)c4ccccc34)c(=O)n(CCC#N)c2n1 | -7.24%
c1ccc(Nc2ncncc2-c2ccc3c(c2)OCO3)cc1 | -14.2%
COc1ccccc1CNc1cc(-c2ccccc2C(F)(F)F)ncn1 | 9.59%
COCC(=O)N1CCC[C@@]2(CCN(C(=O)Nc3ccccc3)C2)C1 | -3%

SMILES | activity, negative = inhibition
COCCn1c(=O)c(C)nc2cnc(N3CCOCC3)nc21 | -12.9%
Cc1nc2cnc(Nc3ccccc3)nc2n(C[C@H]2CCCO2)c1=O | -15.1%
CC(C)CN1CC2(CCN(C(=O)c3ccco3)CC2)C1 | -3.41%
FC(F)(F)c1ccccc1-c1cncnc1Nc1ccccc1 | 7.53%
CC(=O)N1CCC2(CC1)CCN(C(=O)Nc1cccc(C#N)c1)CC2 | 3.47%
COc1ccccc1CN1CCCC2(CCN(S(=O)(=O)c3ccccc3)CC2)C1 | 1.94%
CC(C)NC(=O)N1CCCC2(CCN(C(=O)c3ccco3)CC2)C1 | -11.2%
COCCn1c(=O)c(C)nc2cnc(Oc3cccc(Cl)c3)nc21 | -4.78%
COc1cccc(Cn2c(=O)c(-c3ccc(Cl)cc3)nc3cnc(N(C)C)nc32)c1 | 215% [activator] (active)
COc1ccc(C(=O)N2CCC3(CCCN(c4ncccn4)C3)CC2)cc1 | -4.23%
FC(F)(F)c1ccccc1-c1cc(NCc2cccnc2)ncn1 | -3%
O=C(c1cnccn1)N1CCC2(CCN(Cc3ccccc3)CC2)CC1 | -1.26%
N#Cc1cccc(-c2nc3cnc(N4CCOCC4)nc3n(Cc3ccc(F)cc3)c2=O)c1 | 13.2%
O=c1c(-c2cccc(Cl)c2)nc2cncnc2n1Cc1ccccc1 | -3.65%
COc1ccc(C(=O)N2CCC3(CCCN(Cc4ccccc4)C3)CC2)cc1 | -10.9%
c1cncc(CNc2ncncc2-c2ccoc2)c1 | -4.52%
COc1ccc(NC(=O)N2CC[C@@]3(CCCN(C(=O)c4cccc(F)c4)C3)C2)cc1 | -0.331%
O=C(c1cnccn1)N1CCC2(CCCN(c3ccc(-c4ccccc4)cc3)C2)CC1 | 8.97%
COc1ccc(-c2nc3cncnc3n(-c3ccccc3)c2=O)cc1 | -2.81%

Same assay, conditions: ME-180 SIE beta-lactamase reporter, IL-6 stimulated, 5 h; at 17.2 µM (top of the series)

SMILES | activity, negative = inhibition [%]
C[C@@]12CCC(=O)C=C1CC[C@@H]1[C@@H]2[C@H](O)C[C@]2(C)[C@@H]1CC[C@]2(O)C(=O)CO | -0.993

Same assay, conditions: ME-180 (cervical carcinoma) SIE beta-lactamase reporter, IL-6 stimulated, 5 h; at 38 µM (top of the series)

SMILES | activity, negative = inhibition [%]
C[C@@]12CCC(=O)C=C1CC[C@@H]1[C@@H]2[C@H](O)C[C@]2(C)[C@@H]1CC[C@]2(O)C(=O)CO | -22.1
